# Data taken from the supplement of paper PMC3334620.
# In all, about 33,000 sequences were measured (“E-score (-0.5 to 0.5)”: median about -0.032, highest 2% from about 0.36 on). Shown is part of a subset that was picked to be rich in the highest values.
# Target: T1, Sko1 (UniProt Q02100)
# T1 sequence: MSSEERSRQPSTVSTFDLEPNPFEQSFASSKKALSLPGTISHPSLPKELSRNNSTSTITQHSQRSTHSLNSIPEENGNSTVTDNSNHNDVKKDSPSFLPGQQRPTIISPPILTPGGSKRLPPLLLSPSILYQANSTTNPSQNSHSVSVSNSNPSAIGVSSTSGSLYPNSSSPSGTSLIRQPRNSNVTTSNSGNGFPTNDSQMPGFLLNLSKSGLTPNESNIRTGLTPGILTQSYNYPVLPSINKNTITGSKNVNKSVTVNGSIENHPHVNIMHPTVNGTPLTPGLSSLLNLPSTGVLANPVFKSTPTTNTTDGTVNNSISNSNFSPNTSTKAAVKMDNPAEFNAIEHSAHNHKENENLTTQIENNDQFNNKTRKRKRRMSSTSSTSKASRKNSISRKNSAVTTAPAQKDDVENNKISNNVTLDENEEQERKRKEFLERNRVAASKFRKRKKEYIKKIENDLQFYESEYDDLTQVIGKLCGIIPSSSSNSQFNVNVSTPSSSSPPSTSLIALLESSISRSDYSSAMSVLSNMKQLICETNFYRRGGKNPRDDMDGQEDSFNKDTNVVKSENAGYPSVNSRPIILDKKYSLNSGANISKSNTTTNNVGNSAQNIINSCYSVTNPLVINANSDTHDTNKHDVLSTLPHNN
# Assay: PBM E-score (8-mer binding enrichment) (E-score (-0.5 to 0.5)); higher = stronger / more preferred TF binding
# Settings: protein concentration: 200 nM; construct: GST-full length
# Protocol: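 Universal 'all 10-mer' protein binding microarrays (Agilent AMADID 015681) probed with GST-tagged S. cerevisiae TFs (full-length or DBD) made by in vitro transcription/translation (PURExpress), about 100-200 nM. Bound TF was detected with fluorescent anti-GST. Each ungapped 8-mer (which stands for itself and its reverse complement) is scored by the PBM enrichment score (E-score), a modified Wilcoxon-Mann-Whitney statistic from -0.5 to +0.5, computed with the Universal PBM Analysis Suite. Scale: above 0.35 generally sequence-specific binding.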
row,Sequence,PBM E-score
1,TACGGCTA,-0.0295
2,ATATCAAC,0.141
3,ACAAACCG,-0.0685
4,CAATGATA,0.254
5,AGTGACTC,-0.0159
6,CGATCGCG,0.0985
7,GCAAGGCA,0.0267
8,ATGTACGG,-0.046
9,TATACGAA,0.301
10,CACACAAA,0.114
11,AGCGTCAA,0.166
12,AGTCACGA,0.103
13,GACGCACA,0.36
14,ACGTGGGC,0.347
15,GTCATATA,0.373
16,TCACTGCA,0.175
17,CTGTCGTC,0.21
18,AAACCGAG,-0.175
19,ACGACGTG,0.365
20,GATACGGA,-0.0181
21,AGATTGAT,-0.0863
22,CCATTACG,0.438
23,CCATGACG,0.475
24,TATTACCA,0.227
25,AACGTATT,0.434

row,Sequence,PBM E-score
1,GCGACGAC,-0.08
2,AGCCTTTA,0.0785
3,AGTTACGC,0.317
4,GACGTTTA,0.386
5,AGCTTTGC,-0.179
6,AGTACGGA,-0.0994
7,GTGCGTAA,0.418
8,GACGTGCA,0.389
9,CGTAAGAA,0.349
10,AGATTACG,0.459
11,AACGACGA,0.166
12,ATGACGAA,0.488
13,CAGGCAGC,-0.349
14,GCCCGTAA,0.172
15,CGGTCATA,0.0986
16,TCGCTTAA,-0.0032
17,AATACGAG,0.244
18,ACGTACCC,0.435
19,CCTACGGC,-0.34
20,GATGACTA,0.0669
21,CTAATTGC,0.104
22,ATTCGCTG,0.0204
23,ATGCCAAA,-0.0114
24,ACGGAGCA,-0.116
25,GGAACGGA,-0.185

row,Sequence,PBM E-score
1,AATGTCGG,0.0603
2,AACGTAAA,0.425
3,CGTCTAAG,0.0318
4,CTTGACGC,0.262
5,ACGTCACG,0.486
6,ATCACGCG,0.254
7,CTAGACTA,-0.139
8,AGCTATAT,0.172
9,CATACGCG,0.246
10,GTAGATTA,0.269
11,GGCCCTAA,-0.259
12,GAGTCATA,0.122
13,ACGTAGCT,0.444
14,CAGTCGTC,0.0351
15,AAGTGACC,-0.141
16,ACGTAAAC,0.459
17,CACACGCC,0.0149
18,TACACGGA,0.142
19,CCGCGTAA,0.318
20,ATCGTCTC,-0.0603
21,GAAACGGA,0.15
22,AGATACGA,0.208
23,AGTGAGGC,0.0161
24,AATCACGT,0.429
25,CAAACGTG,0.272

row,Sequence,PBM E-score
1,AATATGAT,0.254
2,ATTACGAG,0.36
3,CCCCAACC,-0.062
4,ATACGCAC,0.389
5,TCTCGCAA,-0.114
6,ATGAGCGA,0.102
7,AAGTATCG,-0.0131
8,ACGCGTAC,0.307
9,CCAAAACG,0.171
10,ACGCCCAG,-0.0834
11,CATCGTCC,0.0258
12,ACGCGTCC,0.0182
13,ACTACGCC,-0.00632
14,GCACGTGA,0.387
15,AGCTGATC,-0.0352
16,CAGACCTA,0.125
17,CCCGTAAC,-0.105
18,CCGTCACA,0.163
19,AACCGCGC,-0.0849
20,GCGTCACC,0.341
21,ACGCCGTC,0.192
22,AGTCAGAA,-0.0299
23,GGCGTGCA,-0.0639
24,ACATGACT,-0.0468
25,ATGGCGTA,0.449

row,Sequence,PBM E-score
1,TCTCGTCA,0.365
2,ATACATCA,0.382
3,AAAGCTTA,0.141
4,AGGTACAG,-0.145
5,AATACGGA,0.138
6,AACGTGAC,0.277
7,GAACACAC,-0.0651
8,CCGCCCTC,-0.23
9,ACCGAGGC,-0.319
10,CTCCAAGA,-0.189
11,AGGAGGTC,-0.24
12,TCGTGTAA,0.116
13,AGTCCGTA,-0.218
14,CAACATCA,0.294
15,CACTTGAC,0.186
16,GCCTGTCA,-0.157
17,AGCGTATG,-0.0197
18,ATACTTTC,0.0725
19,ACACTAAT,0.119
20,ATACGCGA,0.281
21,ATCAAGTA,0.0281
22,GATGACAC,0.257
23,ATCGTCCC,-0.0614
24,CACGTGGA,0.315
25,GCCGTAGC,-0.328

row,Sequence,PBM E-score
1,TACGTTCA,0.374
2,GGCCTCAC,-0.0829
3,GTACGTCA,0.491
4,TCGACGCA,0.0313
5,AGGCCAGG,-0.292
6,GATTACAC,0.0868
7,ATAATGGA,0.068
8,ATGATGAC,0.327
9,AGTAATCC,0.0657
10,CAGATGGA,-0.0703
11,GTTCGCGA,0.133
12,GTACGACA,0.326
13,GACGTCAA,0.47
14,TACGTCTA,0.421
15,AATGAGGT,0.324
16,CTCCGCCC,-0.254
17,CCATGACC,-0.0889
18,CCTACGAA,0.0841
19,ATCACGTA,0.465
20,GCCTTAGC,-0.113
21,GAGTATAC,0.192
22,AAGATTAG,0.062
23,AATGAGTA,0.178
24,CACTTTGG,-0.0531
25,GCTCAAAC,-0.0717

row,Sequence,PBM E-score
1,AACACGTT,0.313
2,ACGACGAA,0.25
3,GGCAGATA,-0.0846
4,GTGGCGCA,0.0382
5,ATTACGTC,0.492
6,CATATGAC,0.404
7,ACGTACGA,0.414
8,TAACGTGA,0.274
9,CCGGATTC,-0.0976
10,ATCGCTAG,-0.0122
11,TACGAATA,0.383
12,AGACGTGA,0.312
13,CTCCAACC,-0.0963
14,ACTACGCG,0.245
15,GCCACGTA,0.421
16,AGACGGAA,-0.136
17,GTGACATA,0.381
18,AAGGTAAG,-0.00253
19,CAACGTCG,0.222
20,ACGTCGCC,0.327
21,TACTAGAA,0.124
22,CCGTAAGA,-0.0187
23,AAGTACAT,0.237
24,AGTACGAA,0.312
25,ACCGTCCG,-0.304

row,Sequence,PBM E-score
1,CCACACAG,-0.208
2,CTGACGAC,0.342
3,AAGTATAT,0.118
4,TATAACGA,0.186
5,ATTACGGA,0.287
6,ATCGTAAA,0.32
7,ATGGTTGA,-0.0732
8,AGTTGGTG,-0.0352
9,CATTACGC,0.409
10,AATGCCTA,-0.0242
11,TCACGCAA,0.384
12,AACTGACA,0.183
13,ATATGCCA,-0.0891
14,GCATCAGA,0.113
15,GCAGTCAC,-0.0169
16,CAGTCTTC,-0.187
17,GTGACGGA,0.174
18,ATTGTTAC,0.362
19,CTGGATGC,-0.36
20,CCGTACAG,-0.22
21,TGCGTACA,0.36
22,CCGCTTCC,-0.273
23,AGAGGGTA,-0.035
24,AGACAGTG,-0.112
25,AAGGTTTA,-0.0389

row,Sequence,PBM E-score
1,GGCGTAGA,0.118
2,ATGTATGA,0.288
3,CCTTAAAA,0.101
4,CACGTTAG,0.2
5,AAGTACCT,-0.0422
6,CCTACGAC,0.0224
7,CGTATTTC,0.367
8,ATGATGCA,0.376
9,ACATGACG,0.474
10,AGCTAATG,0.114
11,GCGACGGA,-0.237
12,AGGTTGTA,0.15
13,GAACCTCA,-0.069
14,AGACGTTC,0.125
15,CCGTCTTA,0.00816
16,CGTAATCC,0.405
17,CCGTCATC,0.36
18,AGCGTAAT,0.366
19,CCTACGTA,0.477
